# In all, about 100,000 compounds went through this assay and about 4,200 (4.2%) were called active. This excerpt belongs to a sample that is enriched for actives. Values without a mark were called inactive.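 How the source made its calls: active means single-dose well whose peak fluorescence ratio is a statistical outlier from its plate by either plate-standardised score or position-corrected B-score; inactive means the rest.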
# Target: Voltage-dependent T-type calcium channel subunit alpha-1H (Homo sapiens) (UniProt O95180)
# Experiment: Cav3.2 calcium influx blockers – cell-based, Fluo-4 calcium fluorescence, FDSS, MLSMR library, primary screen (AID 449739)
# Details: Cav3.2-expressing cells, at 10 µM, active compounds read low
# Chain of Voltage-dependent T-type calcium channel subunit alpha-1H (Homo sapiens) (O95180 whole entry, looked up): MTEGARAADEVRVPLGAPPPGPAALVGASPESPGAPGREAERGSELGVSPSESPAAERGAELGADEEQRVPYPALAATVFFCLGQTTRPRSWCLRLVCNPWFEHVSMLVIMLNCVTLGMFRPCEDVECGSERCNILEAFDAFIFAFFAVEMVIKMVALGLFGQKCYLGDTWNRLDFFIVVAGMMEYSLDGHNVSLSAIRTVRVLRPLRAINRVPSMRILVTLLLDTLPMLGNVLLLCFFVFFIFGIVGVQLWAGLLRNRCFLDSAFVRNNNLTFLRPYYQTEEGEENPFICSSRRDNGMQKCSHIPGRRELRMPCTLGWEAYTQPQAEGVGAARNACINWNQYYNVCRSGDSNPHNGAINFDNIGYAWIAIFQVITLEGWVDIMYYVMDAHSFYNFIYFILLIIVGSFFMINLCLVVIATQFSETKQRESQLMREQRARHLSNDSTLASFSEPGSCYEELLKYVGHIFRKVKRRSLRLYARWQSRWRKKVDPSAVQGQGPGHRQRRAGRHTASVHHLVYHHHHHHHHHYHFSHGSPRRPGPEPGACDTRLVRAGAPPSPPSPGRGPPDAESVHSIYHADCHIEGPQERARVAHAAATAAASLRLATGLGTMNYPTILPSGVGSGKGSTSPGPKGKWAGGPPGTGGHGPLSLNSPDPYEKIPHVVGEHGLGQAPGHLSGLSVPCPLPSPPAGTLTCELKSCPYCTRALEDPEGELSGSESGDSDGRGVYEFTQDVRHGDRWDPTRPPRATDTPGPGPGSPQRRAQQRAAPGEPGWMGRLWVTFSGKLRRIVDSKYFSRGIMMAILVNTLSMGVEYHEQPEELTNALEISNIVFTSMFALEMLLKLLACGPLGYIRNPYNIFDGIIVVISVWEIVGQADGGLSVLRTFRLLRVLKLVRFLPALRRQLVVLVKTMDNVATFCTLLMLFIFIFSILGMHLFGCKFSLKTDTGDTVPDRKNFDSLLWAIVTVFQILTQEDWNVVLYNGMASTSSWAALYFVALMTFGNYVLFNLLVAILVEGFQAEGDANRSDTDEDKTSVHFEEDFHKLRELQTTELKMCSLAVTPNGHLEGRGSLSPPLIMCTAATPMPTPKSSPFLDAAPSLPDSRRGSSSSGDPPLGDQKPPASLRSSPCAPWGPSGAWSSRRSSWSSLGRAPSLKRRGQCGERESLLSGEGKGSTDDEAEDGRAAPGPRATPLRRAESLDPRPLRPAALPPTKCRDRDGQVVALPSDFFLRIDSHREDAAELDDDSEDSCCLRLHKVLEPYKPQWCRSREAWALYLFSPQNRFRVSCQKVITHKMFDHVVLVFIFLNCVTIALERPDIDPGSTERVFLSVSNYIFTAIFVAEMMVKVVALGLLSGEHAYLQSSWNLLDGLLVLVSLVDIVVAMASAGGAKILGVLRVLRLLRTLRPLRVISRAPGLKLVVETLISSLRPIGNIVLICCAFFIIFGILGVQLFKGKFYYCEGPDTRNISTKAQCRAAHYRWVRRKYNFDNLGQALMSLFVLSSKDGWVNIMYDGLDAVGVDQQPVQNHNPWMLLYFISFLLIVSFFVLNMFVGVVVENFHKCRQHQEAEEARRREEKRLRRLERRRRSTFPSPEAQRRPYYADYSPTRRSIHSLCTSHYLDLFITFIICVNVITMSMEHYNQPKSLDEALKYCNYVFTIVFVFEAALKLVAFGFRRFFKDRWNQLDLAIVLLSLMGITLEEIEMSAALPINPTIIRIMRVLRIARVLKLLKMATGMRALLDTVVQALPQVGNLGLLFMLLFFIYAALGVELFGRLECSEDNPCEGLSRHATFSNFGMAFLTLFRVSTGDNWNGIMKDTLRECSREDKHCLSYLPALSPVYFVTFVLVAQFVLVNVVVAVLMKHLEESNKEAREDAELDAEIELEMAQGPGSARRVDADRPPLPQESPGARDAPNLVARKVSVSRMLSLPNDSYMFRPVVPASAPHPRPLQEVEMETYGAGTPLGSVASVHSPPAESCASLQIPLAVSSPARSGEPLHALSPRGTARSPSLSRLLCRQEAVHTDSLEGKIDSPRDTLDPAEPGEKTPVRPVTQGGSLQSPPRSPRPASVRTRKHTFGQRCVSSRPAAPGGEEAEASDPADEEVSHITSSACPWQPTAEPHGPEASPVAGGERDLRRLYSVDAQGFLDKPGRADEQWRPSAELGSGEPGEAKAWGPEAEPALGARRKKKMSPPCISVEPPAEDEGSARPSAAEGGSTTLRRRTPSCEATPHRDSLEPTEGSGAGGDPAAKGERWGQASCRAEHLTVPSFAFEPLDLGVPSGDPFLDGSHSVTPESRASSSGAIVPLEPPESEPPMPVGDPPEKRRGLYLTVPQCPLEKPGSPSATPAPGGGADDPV
row,SMILES,B-score
1,CCOC(=O)/C=C/CN(C(=O)OC(C)(C)C)S(=O)(=O)N1CC=CC1,0.152
2,O=C(NC1=NCCS1)[C@H](Cc1ccccc1)N1C(=O)c2ccccc2C1=O,-0.0971
3,Cc1ccc(/C=N/NC(=O)C(NC(=O)c2ccccc2)c2n[nH]c(=O)c3ccccc23)cc1 (stereo not drawn),-4.96 (active)
4,O=C(c1cc2sccc2n1Cc1ccc(F)cc1)N1CCc2ccccc21,-3.42
5,O=C(CCNS(=O)(=O)c1ccccc1C(F)(F)F)NCc1ccc2c(c1)OCO2,-0.223
6,Cc1cc(C)c2nc(NC(=O)c3ccc4c(c3)OCO4)sc2c1,0.981
7,CCN1CCN(CCCCOc2ccccc2F)CC1,0.893
8,N#Cc1ccc(-c2ccc(Cl)cc2)nc1Oc1ccc(F)cc1,-0.421
9,Cc1nnsc1S(=O)(=O)Cc1ccccc1Cl,0.123
10,CCO[C@H]1OC(C(=O)N2CCOCC2)=C[C@@H](c2ccc3c(c2)OCO3)[C@@H]1CCCO,-0.694
11,COC(=O)c1nc(NC(=O)c2ccc(Cl)cc2)n[nH]1,1.01
12,CC[C@H](C)[C@@H](C(=O)N1CCNCC1)n1cc([C@@H](N)Cc2ccc(O)cc2)nn1,0.0182
13,O=C(Cc1ccc2c(c1)CCCC2)Nc1ccccc1Cl,-0.144
14,N#Cc1nc(COc2ccc(-c3ccccc3)cc2)oc1NCc1cccnc1,-1.76
15,Cc1cc(C)cc(N(CC(=O)N2CC=C(c3ccccc3)CC2)S(=O)(=O)c2c(C)noc2C)c1,-4.03 (active)
16,Cc1ccc(C(=O)N/C(=C/C=C/c2ccccc2)C(=O)NCc2ccco2)cc1,-4.77 (active)
17,CCOC(=O)c1ccc(N2C(=O)CC(N3CC(C)OC(C)C3)C2=O)cc1 (stereo not drawn),0.246
18,COc1cc(OC)cc(C(=O)NC2CCN(C(=O)N3c4ccccc4Sc4ccccc43)CC2)c1,-3.52 (active)
19,CCOC(=O)C1C(=O)NCC1c1ccccc1 (stereo not drawn),0.378
20,C/C(=N\NC(=O)c1ccccc1C)c1ccc(N2CCOCC2)cc1,-0.0283
21,O=C(NNS(=O)(=O)c1ccc(Cl)cc1)C1CCN(Cc2ccccc2)CC1,0.455
22,COC(=O)CCCC1=CC2=CC(=O)C(C)(OC(=O)c3cccs3)C(=O)C2=CN1CC(C)C (stereo not drawn),0.582

row,SMILES,B-score
1,COc1ccc(C(=O)NC(=S)NNC(=O)CCc2ccccc2)cc1,-4.4 (active)
2,CC(C)(C)n1nnnc1C(c1ccc(Cl)cc1)N1CCSCC1 (stereo not drawn),-2.81 (active)
3,CCCCN=C1N/C(=C\c2ccco2)C(=O)N1c1ccccc1,0.203
4,CS(=O)(=O)N(CC(=O)Nc1ccc(Cl)c(Cl)c1)C1CCCCC1,-4.14 (active)
5,N#Cc1ccc(Oc2cc(C(F)(F)F)nc(-c3ccccn3)n2)cc1,-0.0658
6,CC(C)C(=O)N1CCC2(CC1)Oc1ccc(F)cc1C(=O)C21CC(c2ccccc2)=NO1 (stereo not drawn),-0.517
7,CC1=NN(Cc2ccccc2)C(=O)/C1=C/c1ccc(N(C)C)cc1,-2.13
8,CCOC(=O)C1=C(CNC2CCCCC2)NC(=O)NC1c1cc(C)ccc1C (stereo not drawn),-3.93 (active)
9,Cc1cc(C(=O)CSc2nc(N)cc(=O)[nH]2)c(C)n1CCc1ccc(Cl)cc1,0.737
10,Cc1sc(NC(=S)NC(=O)c2cccs2)nc1-c1ccc(CC(C)C)cc1,-0.0675
11,Cc1ccccc1OCC(=O)NCC(=O)OCC(=O)c1ccc2ccccc2c1,-0.0134
12,O=C(NCCSCc1ccccc1)c1ccc(Cl)c(S(=O)(=O)N2CCOCC2)c1,-3.48
13,COC(=O)c1ccc(NC(=O)CSc2nnc(Cc3cccn3C)n2-c2ccc(F)cc2)cc1,-9.38 (active)
14,C=CCn1c(COc2ccccc2)nnc1SCC(=O)NCC(=O)OCC,0.062
15,O=C(c1ccc(F)cc1)c1c[nH]c(C(=O)NCc2cccnc2)c1,1.02
16,Cc1ccc(SCCN2C(=O)NC(C)(C)C2=O)cc1,0.269
17,COC(=O)CNC(=O)c1ccccc1[N+](=O)[O-],2.22
18,Cc1ccc(/C=N\n2c(-c3ccccc3)n[nH]c2=S)s1,-0.0777
19,O=C(CCCN1C(=O)c2cccc3cccc(c23)C1=O)N1CCN(Cc2ccc3c(c2)OCO3)CC1,-2.86
20,Cc1ccccc1-c1nnc(SCC(=O)NCc2ccc3c(c2)OCO3)n1C,0.345
21,O=C(O)C1=C[C@H](c2cccs2)C[C@H](OCCCCO)O1,0.408
22,CC(C)(C)[C@H]1C=C(C(=O)NCc2ccccc2)O[C@@H](OCc2ccc(CO)cc2)C1,-0.683

row,SMILES,B-score
1,CCCCn1c(CN2CCN(CCO)CC2)nc2ccccc21,1.86
2,Cc1cccc(N2CCN(C(c3ccc(N(C)C)cc3)c3nnnn3C(C)(C)C)CC2)c1C (stereo not drawn),-3.44
3,CCCCOC(=O)c1ccc(N2C(=O)CC(N3CCN(C/C=C/c4ccccc4)CC3)C2=O)cc1 (stereo not drawn),-6.05 (active)
4,C#Cc1ccc([C@@H]2C=C(C(=O)O)O[C@H](OCCCCO)C2)cc1,-1.58
5,C[C@H](NC(=O)c1nc[nH]c1C(=O)N[C@@H](C)C(=O)OC(C)(C)C)C(=O)OC(C)(C)C,0.275
6,COc1cccc(-c2cc(C(=O)N/N=C/c3ccc(OC)c(COC(C)=O)c3)c3ccccc3n2)c1,-0.321
7,CC(=O)c1nn(-c2cccc(Br)c2)cc1C(=O)c1cccc2ccccc12,-4.57 (active)
8,CCOc1ccc(NC(=O)CC2NCCNC2=O)cc1 (stereo not drawn),0.0128
9,Cc1ccc(C(=O)NCCNS(=O)(=O)c2ccccc2)cc1,0.965
10,CC(C)NC(=O)NCCCCCCS(C)=O (stereo not drawn),0.449
11,COc1ccc(CCNC(=O)C2CC3Cn4c(nc5cc(C)c(C)cc54)C3N2C)cc1 (stereo not drawn),0.841
12,O=S(=O)(NN=C1CCCCCCC1)c1ccc(Br)cc1,-1.71
13,CC(NC(=O)Nc1ccccc1)C(c1cccs1)N1CCN(c2ccccc2)CC1 (stereo not drawn),-0.634
14,O=C(Nc1ccccc1)O/N=C1\CCCCC1c1ccc([N+](=O)[O-])cc1[N+](=O)[O-] (stereo not drawn),-1.88
15,CC(C)n1cnc2c(Nc3cccc(Cl)c3)nc(N(CCO)CCCO)nc21,-0.405
16,O=[N+]([O-])c1ccc(NCCCN2CCOCC2)c(Cl)c1,0.715
17,Cc1ccccc1CS(=O)(=O)CC1(O)CCN(C(=O)c2cccc(C(F)(F)F)c2)CC1,0.394
18,CCN(c1ccccc1)S(=O)(=O)c1ccc(NC(=O)C(C)(C)C)cc1,-0.778
19,CCOC(=O)c1cc(NC(=O)c2ccc(Cl)cc2)c(=O)oc1-c1ccccc1,-0.21
20,CCOC(=O)c1sc2nc(SC)nc(-c3ccccc3)c2c1N,-0.0983
21,COc1cccc(/C=N/NC(=O)c2cccc([N+](=O)[O-])c2)c1OS(=O)(=O)c1ccc(C)cc1,-6.01 (active)
22,Cn1ccnc1-c1nnn(-c2ccc(F)cc2)n1,-0.241

row,SMILES,B-score
1,COc1ccccc1CNC(=O)c1ccc(SC)cc1OC,-2.74
2,COCc1cc(C)nc2sc(C(=O)NC3CCCCC3)c(N)c12,-0.0172
3,COC(=O)CCCC1=CC2=C(c3ccccc3)C(=O)C(C)(OC(=O)C3CCCC3)C(=O)C2=CN1c1ccc(OC)cc1 (stereo not drawn),0.00545
4,O=C(Nc1nnc(CCOCCOCCc2nnc(NC(=O)c3ccco3)s2)s1)c1ccco1,0.766
5,COC(=O)c1cccc(NC(=O)CSc2nc(C)cc(=O)[nH]2)c1,0.842
6,CCOc1c2ccc(C(=O)NCc3ccc(OC(F)(F)F)cc3)cc2nn1C,-1.9
7,Cc1cccc(OCc2nnc(SCc3nc4cc(C(F)(F)F)ccc4c(=O)[nH]3)o2)c1,-1.8
8,CCc1nnc(NC(=O)CSc2nnc(Cc3ccccc3)n2-c2ccc(OC)cc2)s1,-1.29
9,C=CCn1c(SCc2cc(C(=O)OC)c(C)o2)nnc1-c1ccncc1,0.333
10,COc1ccc(-c2nc3ccccc3n2CCC(C)C)cc1OC,-6.94 (active)
11,O=C(c1ccccc1)N1CCN(C(=O)N2CCCCC2)CC1,1.15
12,Clc1ccc(COn2c(-c3ccc(Cl)cc3Cl)nc3ncccc32)cc1,-5.63 (active)
13,Cc1ccc(-c2csc(NC(=O)c3cccs3)n2)cc1,-1.5
14,O=C(CNC(=O)Cc1ccccc1)NCC(=O)OCC(=O)c1ccccc1Cl,0.107
15,O=C(CCCC(=O)N(CC(=O)NC1CCCC1)Cc1ccccc1Cl)Nc1ccccn1,-1.66
16,CC(=O)c1ccc(Cc2ncc(C(F)(F)F)cc2Cl)s1,-0.288
17,COc1ccc(-c2nn(-c3ccccc3)cc2C(=O)Nc2nccs2)cc1OC,-3.24
18,COc1ccccc1N1CCN(Cc2ccc(OC)c3ccccc23)CC1,-1.06
19,N#Cc1nc(Cc2cccc3ccccc23)oc1NCc1ccc2c(c1)OCO2,-7.29 (active)
20,Cc1ccc(N2C(=O)C(Cc3ccccc3)NC2=S)cc1 (stereo not drawn),0.262
21,CC1=NN(C(=O)c2ccccc2Br)C(O)(c2cccnc2)C1 (stereo not drawn),0.377
22,Cc1ccccc1N/N=C/c1ccc(N2CCOCC2)cc1,0.0508

# Reference: PubChem BioAssay AID449739 (Vanderbilt High Throughput Screening Facility, 2010)
